Laboratory results reported in PubChem BioAssay (NCATS).
“And” between values parts separate entries of the source, which are not always exact repeats. Equal entries are not always repeated. Results filed as inconclusive are left out. Some compounds were tested as several samples or in several runs, with calls that do not always agree. The source made the active and inactive calls. The call rests on the fitted dose curve; in most records, active means well fitted cell-killing curve with a large enough effect; inconclusive means small, poorly fitted or top-dose-only effect, or effect the other way; inactive means no such curve, though single readings can be large or run the other way.

experiment: Viability qHTS for spleen associated tyrosine kinase inhibitor (SYKi) naive MV4-11 cells (AID 1963823); settings: MV4-11 AML viability, CellTiter-Glo luminescence, 72 h; series mostly up to 45 µM; further: nearly all actives have a fitted effect of over 40% in size
How it was run: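 SYKi-naive MV4-11 AML cells, 500 per well, were exposed to library compounds for 72 hr at 37 C, 5% CO2. Viability was then read by CellTiter-Glo luminescence after 10 min at room temperature.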
Potency means the concentration at half of the fitted maximal effect.

| Structure (SMILES) | Potency | viability (% of control) |
| --- | --- | --- |
| Oc1ccc(-c2nc(-c3ccc(F)cc3)c(-c3ccncc3)[nH]2)cc1 | 9.34 µM (active) | – |
| Cc1c(C(=O)Nc2ccc(N3C[C@@H](C)O[C@@H](C)C3)nc2)cccc1-c1ccc(OC(F)(F)F)cc1 | inactive and 16.6 µM (active) | – |
| CC(C)NCC(O)c1ccc(NS(C)(=O)=O)cc1 (stereo not given) | inactive | – |
| COc1ccc(C2CNC(=O)C2)cc1OC1CCCC1 (stereo not given) | 0.525 µM (active) | – |
| CC(C)Nc1cc(-c2c[nH]c(C(=O)N[C@H](CO)c3cccc(Cl)c3)c2)c(Cl)cn1 | 2.91 µM (active) and 2.09 µM (active) | – |
| Cc1cccc(-c2[nH]c(C(C)(C)C)nc2-c2ccc3nccnc3c2)n1 | 20.9 µM (active) and 3.26 µM (active) | – |
| CCn1c(-c2nonc2N)nc2cncc(CNC3CCNCC3)c21 | 2.91 µM (active) and 2.95 µM (active) | – |
| Cc1ncc([N+](=O)[O-])n1CCO | inactive | – |
| C#Cc1cccc(Nc2ncnc3cc(OCCOC)c(OCCOC)cc23)c1 | 3.76 µM (active) and 1.86 µM (active) | – |
| C=C(C)[C@@H]1CC[C@]2(C)CC[C@]3(C)[C@H](CC[C@@H]4[C@@]5(C)CC[C@H](O)C(C)(C)[C@H]5CC[C@]43C)[C@@H]12 | inactive | – |
| C[Se]CCC(N)C(=O)O (stereo not given) | inactive | – |
| C=CC(=O)Nc1cccc(Oc2nc(Nc3ccc(N4CCN(C)CC4)cc3OC)ncc2Cl)c1 | 1.64 µM (active) and 1.66 µM (active) | – |
| COc1ccc2c(c1)c(CC(=O)OCC(=O)O)c(C)n2C(=O)c1ccc(Cl)cc1 | inactive | – |
| O=c1cc(N2CCOCC2)oc2c(-c3cccc4c3sc3ccccc34)cccc12 | 1.48 µM (active) | – |
| CCn1nnc2c(N3CCOCC3)nc(-c3ccc(NC(=O)Nc4ccc(C(=O)N5CCN(C)CC5)cc4)cc3)nc21 | 20.6 nM (active) and 46.8 nM (active) | – |
| COc1cc2ncnc(Nc3ccc(F)c(Cl)c3)c2cc1OCCCN1CCOCC1 | 4.22 µM (active) | – |
| Cc1cnc(C(=O)NCCc2ccc(S(=O)(=O)NC(=O)NC3CCCCC3)cc2)cn1 | inactive | – |
| CC(C)[C@H](N)C(=O)OCCOCn1cnc2c(=O)[nH]c(N)nc21 | 5.9 µM (active) | – |
| CC(=O)O[C@H]1C(=O)[C@@]2(C)C([C@H](OC(=O)c3ccccc3)[C@]3(O)C[C@H](OC(=O)[C@H](O)[C@@H](NC(=O)c4ccccc4)c4ccccc4)C(C)=C1C3(C)C)[C@]1(OC(C)=O)CO[C@@H]1C[C@@H]2O (stereo not given in full) | 5.1 nM (active) and 8.3 nM (active) | – |
| COc1cc2ncnc(Nc3cccc(Br)c3)c2cc1OC | 4.68 µM (active) | – |

| Structure (SMILES) | Potency | viability (% of control) |
| --- | --- | --- |
| NS(=O)(=O)c1cccc2c1C(=O)c1cccc(O)c1C2=O | 0.525 µM (active) | – |
| NC1(C(=O)N[C@@H](CCO)c2ccc(Cl)cc2)CCN(c2ncnc3[nH]ccc23)CC1 | 0.461 µM (active) | – |
| Cn1cc(C[C@@H](N)C(=O)O)c2ccccc21 | – | 69.9% [at 9.25 µM] (inactive) |
| CCCn1c(=O)c2[nH]c(C34CC5CC3C[C@@H](C5)C4)nc2n(CCC)c1=O | 18.6 µM (active) | – |
| CC(C)(OCc1nn(Cc2ccccc2)c2ccccc12)C(=O)O | inactive | – |
| CC(C(=O)O)c1ccc2c(c1)CC(=O)c1ccccc1S2 (stereo not given) | inactive | – |
| O=c1cc(-c2cccc3c2Sc2ccccc2S3)oc(N2CCOCC2)c1 | 6.51 µM (active) and 16.6 µM (active) | – |
| COc1cc2c(Nc3ccc(Cl)c(Cl)c3F)ncnc2cc1OCC1C[C@@H]2CN(C)C[C@@H]2C1 (stereo not given in full) | 1.86 µM (active) | – |
| CN(C)c1nc(N(C)C)nc(N(C)C)n1 | inactive | – |
| O=C(Nc1ncc(SCCN2CCCC2)s1)[C@]1(c2ccc(S(=O)(=O)C3CC3)cc2)C[C@@H]1C1CCCCC1 | 2.59 µM (active) | – |
| C[C@H](CCC(=O)O)[C@H]1CCC2C3C[C@H](O)[C@@H]4C[C@H](O)CC[C@]4(C)C3CC[C@@]21C (stereo not given in full) | inactive | – |
| CCN(CC)CCNC(=O)c1ccc2nc(-c3ccccc3)c(-c3ccc(CN4CCC(n5c(=O)[nH]c6ccccc65)CC4)cc3)nc2c1 | 2.06 µM (active) and 3.32 µM (active) | – |
| CC1=C[C@@H]2[C@@H]([C@@H](O)C[C@@]3(C)[C@H]2C[C@@H](C)[C@]3(O)C(=O)CO)[C@@]2(C)Cc3cnn(-c4ccccc4)c3C=C12 | 0.731 µM (active) | – |
| Cc1ccc(C(=O)N(CCCN)[C@@H](c2oc3cc(Cl)ccc3c(=O)c2Cc2ccccc2)C(C)C)cc1 | 0.0105 µM (active) | – |
| CNC(=O)Nc1ccc(-c2nc(N3CC4CCC(C3)O4)c3cnn(C4CCC5(CC4)OCCO5)c3n2)cc1 | 0.0742 µM (active) | – |
| Oc1cc2c(cc1O)C1c3ccc(O)c(O)c3OCC1(O)C2 (stereo not given) | 16.6 µM (active) | – |
| COc1cc(NS(=O)(=O)c2ccc(N)cc2)nc(OC)n1 | inactive | – |
| CC(C)C(=O)Nc1ncc(-c2cc(C(F)F)nn2-c2c(Cl)cccc2Cl)s1 | 18.6 µM (active) | – |
| CCc1cc(C(N)=S)ccn1 | inactive | – |
| CNC1CCC(N(Cc2cccc(-c3ccncc3)c2)C(=O)c2sc3c(F)ccc(F)c3c2Cl)CC1 (stereo not given) | 2.63 µM (active) and 8.2 µM (active) | – |
